# Where “and” joins values, the source holds several entries; their conditions need not be identical. Equal entries are not always repeated.
# Molecular target: Calmodulin-1 (Homo sapiens) (UniProt P0DP23)
# Assay: small molecules binding Ca-loaded calmodulin-1 – biochemical, small-molecule microarray, Cy5-labelled CALM1, plus calcium, artefact control for SMM control-protein annotation, profiling panel (AID 1112);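 further: score merges spot fluorescence with signal to noise from triplicate slides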
# Conditions: Cy5-CALM1 binding fluorescence, higher = more signal
row,SMILES,composite z-score
1,CC(CO)N1C(=O)[C@@H]2C3C(=O)OCCC=C[C@H]3OC23C=CCN(CCN2CCOCC2)C(=O)[C@@H]13 (stereo partly specified),-0.75 and -1.03
2,COC(=O)C1=C(C)N(Cc2ccccc2)C2=C(C(C)=O)[C@H](c3ccccc3)[C@@](O)(C(=O)OC)C(=O)N2[C@@H]1c1ccccc1,0.004 and -0.587
3,CC(C)=NOC[C@@H](O)COCc1ccco1,-0.142
4,C[C@@H]1CC[C@H]2C(=O)NC[C@@H](O)CN2[C@H]1c1ccc(Br)cc1,-0.342 and -0.438
5,CCOC(=O)[C@@H]1CC2O[C@]23C[C@@H]1C(=O)N1CCC[C@@H]1[C@H]3O[Si](C)(C)C(C)(C)C (stereo partly specified),-0.748 and -0.252
6,C[N+](C)(C)CCCCNC(=O)[C@H]1C[C@H]2C(=O)N[C@@H](CCCC[N+](C)(C)C)C(=O)N2[C@H]1c1ccc(O)cc1,-0.426 and -1.34
7,CC(C)[Si]1(C(C)C)OCc2cc(CCCc3cc4c(c(CCc5ccccc5)n3)[Si](C(C)C)(C(C)C)OC4)nc(CCc3ccccc3)c21,0.797 and -0.487
8,COC(=O)C1=C(C)N(Cc2ccccc2)C2=C3C(=O)N(c4ccccc4)C(=O)[C@@H]3[C@@](O)(C(=O)OC)C(=O)N2[C@@H]1c1ccccc1,-0.65 and -0.381
9,CO[C@H]1COC(=O)CC=C[C@H](C)[C@H](OC)COC(=O)[C@@H](C)COC(=O)CC=C[C@@H]1C,-1.68 and -2.71
10,C=CCN(C(=O)C1N(c2ccc(CCO)cc2)C(=O)C2C(C(=O)O)C3C=CC21O3)c1ccc(OC)cc1 (stereo unspecified),-0.702 and 0.0188
11,COC(=O)[C@@]1(Cc2ccc(F)cc2)[C@H]2c3cc(C(=O)N4CCCC4)n(Cc4c(CO)[nH]cc(C)c4=O)c3C[C@H]2CN1C(=O)c1ccccc1,0.249 and 0.299
12,CC(CO)N1C(=O)[C@@H]2C3C(=O)OCCC=C[C@H]3OC23C=CCN(c2ccc(Cl)cc2)C(=O)[C@@H]13 (stereo partly specified),1.09 and -0.66
13,C=CCN(CCCC)C(=O)C(c1cccs1)N(C(=O)/C=C\C(=O)O)c1c(Cl)cccc1CO (stereo unspecified),0.215 and 0.584
14,CCOC(=O)C[C@H]1[C@H](OC(=O)c2ccccc2-c2ccccc2)[C@@H](NC(=O)c2ccccc2)c2cc(OCCCO)ccc2N1C(=O)c1ccc2ccccc2n1,-0.148 and 0.227
15,C=CCN(C(=O)C1N(c2c(Cl)cccc2CO)C(=O)C2C(C(=O)O)C3C=CC21O3)C(C)(C)C (stereo unspecified),-0.0519 and 0.673
16,C#CCCCON=C1C[C@@H](O)[C@@H](O)[C@@H]2[C@@H]3C(=O)N(C4CCCCC4)C(=O)[C@@H]3CC[C@H]12,0.244

row,SMILES,composite z-score
1,C=CCN(CCCC)C(=O)C1N(c2ccc(CCO)cc2)C(=O)C2C(C(=O)O)C3C=CC21O3 (stereo unspecified),0.33 and 0.554
2,C=CCN(C(=O)C1N(c2c(Cl)cccc2CO)C(=O)C2C(C(=O)O)C3C=CC21O3)c1ccc(OC)cc1 (stereo unspecified),-0.0974 and 0.407
3,CON(C)C(=O)c1nnc2c3ccccc3n(S(=O)(=O)c3ccc(C)cc3)c2n1,-0.318 and -1.11
4,CCCC[C@@H]1CN2[C@H](c3ccc(Br)cc3)[C@@H](C)CC[C@H]2C(=O)O1,-0.329 and -0.334
5,C=CCN(CCCCC)C(=O)C1N(c2ccc(CCO)cc2)C(=O)C2C(C(=O)O)C3C=CC21O3 (stereo unspecified),-0.455 and -0.143
6,C=CCN(Cc1ccccc1)C(=O)C1N(C(C)(C)CO)C(=O)C2C(C(=O)O)C3C=CC21O3 (stereo unspecified),1.19 and 0.132
7,O=C1C[C@]2(c3ccc([N+](=O)[O-])cc3)C(=O)N(Cc3ccccc3)c3cc(CO)ccc3[C@H]2N1C1CCCCC1,-0.195 and 0.163
8,C=CCN(Cc1ccccc1)C(=O)C(c1cccs1)N(C(=O)/C=C\C(=O)O)c1c(Cl)cccc1CO (stereo unspecified),0.58 and 0.911
9,CCOC(=O)c1ccc(NC(=O)O[C@H]2[C@H](OC(=O)Nc3ccccc3)[C@@H](OC(=O)Nc3ccccc3)[C@@H](OC)O[C@@H]2CO)cc1,0.114 and -0.0271
10,C=C(C)C(=O)OC[C@@H]1CN2[C@@H](CC[C@@H](C)[C@@H]2c2ccc(Br)cc2)C(=O)O1,-0.157
11,CC(CO)N1C(=O)[C@@H]2C3C(=O)OCCC=C[C@H]3OC23C=CCN(Cn2nnc4ccccc42)C(=O)[C@@H]13 (stereo partly specified),0.73 and -0.573
12,O=C(NN=C1C[C@@H](O)[C@@H](O)[C@@H]2[C@@H]3C(=O)N(Cc4ccc5c(c4)OCO5)C(=O)[C@@H]3CC[C@H]12)OCc1ccccc1,-1.29
13,COC(=O)[C@@]1(Cc2ccc(OC)cc2)[C@H]2c3cc(C(=O)N(C)C)n(Cc4ccc(O)c(OC)c4)c3C[C@H]2CN1C(=O)c1ccccc1,0.88 and 0.206
14,O=C1NC(=O)C2C1C=CC(C(O)c1ccc([N+](=O)[O-])cc1)N2Nc1ccc(Cl)cc1Cl (stereo unspecified),0.436 and 0.0078
15,CC(C)=CCCC(C)=CCON=C1C[C@@H](O)[C@@H](O)[C@@H]2[C@@H]3C(=O)N([C@@H](C)c4ccccc4)C(=O)[C@@H]3CC[C@H]12,-0.782
